From PubChem
Casp6 inh: caspase-6 (human) enzyme inhibition. AID 686996. P55212. purified caspase-6, Z-VEID-R110 cleavage fluorescence. inhibition, % at 12.5 µM. hit rate 0.53% among 350,000;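 active = mean inhibition across replicates at least about 35%, with every replicate also reaching that limit, limit read from the data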;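 also: 0% = median of neutral control wells and 100% = no fluorescence left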
NSD2 inh: inhibitors of human histone methyltransferase NSD2 | NSD2 peptide methylation, AlphaScreen, 120 min | hit rate 0.54% among 310,000 | inhibition, % at 12.5 µM | O96028; in the data active = inhibition above about 50%
MLL AF4-AF9 inh: MLL-AF4/AF9 protein interaction inhibition; P42568; AlphaScreen, biotin-AF4 peptide binding to FLAG-AF9; hit rate 0.47% among 350,000; inhibition, % at 10 µM;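 active = every replicate reaching a set inhibition limit, whatever the replicate mean, cut at about 25% in these data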;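 also: 0% = plate neutral control median and 100% = total signal loss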
Target sequence (P42568 whole entry, looked up): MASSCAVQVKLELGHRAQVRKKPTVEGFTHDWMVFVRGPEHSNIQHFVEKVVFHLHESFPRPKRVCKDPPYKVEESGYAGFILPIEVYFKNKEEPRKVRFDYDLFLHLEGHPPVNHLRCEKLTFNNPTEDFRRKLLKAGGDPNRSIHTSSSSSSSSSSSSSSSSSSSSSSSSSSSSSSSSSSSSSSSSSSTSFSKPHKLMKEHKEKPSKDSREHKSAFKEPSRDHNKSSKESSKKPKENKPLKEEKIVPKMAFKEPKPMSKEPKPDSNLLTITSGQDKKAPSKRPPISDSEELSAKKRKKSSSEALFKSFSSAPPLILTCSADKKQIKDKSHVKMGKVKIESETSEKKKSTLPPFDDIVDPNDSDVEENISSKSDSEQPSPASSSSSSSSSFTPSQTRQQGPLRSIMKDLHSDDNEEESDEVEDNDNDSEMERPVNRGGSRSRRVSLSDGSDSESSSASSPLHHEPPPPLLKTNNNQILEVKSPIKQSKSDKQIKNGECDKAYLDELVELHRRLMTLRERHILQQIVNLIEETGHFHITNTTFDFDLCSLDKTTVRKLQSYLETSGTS
RAD52 inh: inhibitors of human RAD52 DNA annealing; P43351; recombinant RAD52 DNA annealing, FRET fluorescence; inhibition, % at 18.7 µM; hit rate 0.46% among 360,000; AID 651710;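 active = every replicate showing at least 50% inhibition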
miR-122 sensor: inhibitors of miR-122 in Huh7 cells | Huh7 miR-122 Renilla luciferase sensor, 48 h; neutral wells = 0, positive control = 100 | activation (reporter increase), % at 12.5 µM | hit rate 0.3% among 340,000;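 active = mean replicate activation score at least 90 and every replicate individually at or above 90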;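 also: higher luciferase means less miR-122 activity so hits act as miR-122 inhibitors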
DNA binder FP: DNA binding artifact in RAD52 counter-screen; Salmon sperm DNA/acridine orange FP displacement; hit rate 8% among 1,000; AC50, µM; shares compounds with RAD52 inh;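 active = fitted half-maximal concentration for signal loss at or below twice the highest dose tested, in every separate run, actives reach about 64 µM in these data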
The depositor's hits bear a star; i = inactive; ? = inconclusive; / = not tested or not shown; ! = not confirmed by another sample; [ ] = another dose, or the depositor's remark. Rows were chosen to be rich in hits. Some 1.5% of all compounds tested hit in one or more screens of this group.

SMILES	Casp6 inh	NSD2 inh	MLL AF4-AF9 inh	RAD52 inh	miR-122 sensor	DNA binder FP
CCN1CCc2nc(N)sc2C1	-27	14	-5	69*	/	i
Cc1cc(N2CCN(C)CC2)nc2ccc(NC(=S)N3CCN(c4ccccn4)CC3)cc12	-24	2	16	71*	28	i
CCN1CCN(c2cc(C)c3cc(NC(=S)N(CC)CC)ccc3n2)CC1	-88	/	25*	68*	/	i
CO[C@H]1CN(C)C(=O)c2ccc(NC(=O)c3cc(C)on3)cc2OC[C@H](C)N(C(C)=O)C[C@@H]1C	-1	/	1	-7	/	/
C1CCCCCC(NCCN2CCNCC2)CCCCC1	-26	0	/	64*	/	i
CN(C)CC/C=C1\c2cc(Cl)ccc2Sc2cc(F)c(F)cc21	-7	35	31*	62*	/	i
COc1ccc(CNC(=O)C[C@@H]2CC[C@H](NC(=O)Nc3ccc4c(c3)OCO4)[C@@H](CO)O2)cc1	-2	/	-9	-6	/	/
CNC[C@@H]1Oc2cc(C#Cc3ccncc3)ccc2S(=O)(=O)N([C@H](C)CO)C[C@@H]1C	/	/	-3	/	/	/
COCC#Cc1cnc2c(c1)C(=O)N([C@@H](C)CO)C[C@H](C)[C@H](CN(C)C(=O)c1ccc(F)cc1)O2	-1	/	-4	-6	-8[16.7 µM]	/
C#CCOCCOCCOCCNc1nc(N2CCN(C(=O)[C@H]([C@@H](C)CC)n3cc([C@@H](N)CO)nn3)CC2)nc(N2CCN(C(=O)[C@H](CCCCN)n3cc([C@@H](N)CC(C)C)nn3)CC2)n1	-146	/	15	52*	/	i
Cc1cccc(CN2C(=O)c3ccccc3S(=O)(=O)c3ccc(C(=O)NCCCN4CCCC4)cc32)c1	-26	4	7	51*	4	i
O=C(C1CCCC1)N1CCCCN2[C@H](C1)[C@H](c1ccc(C#CC3(O)CCCC3)cc1)[C@@H]2CO	1	/	-3	5	-28[16.7 µM]	/
CCOc1ccc(CCN2C(=S)N([C@@H](Cc3ccc(O)cc3)CN3CCC[C@@H]3CN3C(=S)NC[C@@H]3CC(C)C)C[C@@H]2Cc2ccc(O)cc2)cc1	1	/	-5	67*	-7	i
Cc1cc(N)ccc1NC(=O)CN1CCCC1	-82	-1	4	101*	-2	i
COc1ccc(CCNC(=O)c2cc3c(=O)n4ccccc4nc3n(CCCN3CCOCC3)c2=N)cc1OC	-11	11	4	54*	/	i
C/C=C/c1cccc(-c2nc(C(=O)NCc3ccncc3)cc3c2[C@H](CCO)N([S@@](=O)C(C)(C)C)C3)c1	1	/	-4	-10	/	/
Cc1ccc(-c2c[n+](CC(=O)Nc3nc(-c4ccc(F)cc4)cs3)c3n2CCC3)cc1	12	1	17	58*	1	i
CCCNc1nc2ccccc2n2c(C)nnc12	-63	-2	0	73*	-2	i
COc1cccc(CNCCSc2nnnn2C)c1OC	-47	1	-1	103*	3	i
CN(C)CCNc1nc(Oc2cccc(F)c2)c2sccc2n1	-33	16	6	58*	0	i
C[C@]12CC[C@H](O)CC1=CCC1C2CC[C@@]2(C)C1CC[C@@H]2NC(=O)[C@@H](N)Cc1cnc[nH]1 (some centres not stated)	1	1	2	80*	2	i
O=C(CNc1nnnn1-c1ccccc1)N1CCCC1	/	-16	/	/	/	/
Nc1ccccc1S(N)(=O)=O	-3	/	-22	-9	6	/
C/C=C\C(=O)Nc1cccc(C2=NOC3(C2)C[C@H](C(N)=O)N(C(=O)/C=C/CC)C3)c1 (some centres not stated)	-9	/	-14	16	-16	/
Cc1cc(N/N=C/c2ccccc2O)c2ccccc2n1	-10	11	?	102*	/	i
SMILES	Casp6 inh	NSD2 inh	MLL AF4-AF9 inh	RAD52 inh	miR-122 sensor	DNA binder FP
CCN1CCN(c2cc(C)c3cc(NC(=S)N4CCOCC4)ccc3n2)CC1	-33	10	4	78*	/	i
CCN(CC)CCOC(=O)c1ccc(N)cc1	/	/	-3	88*	0	i
CCCCCCOc1ccc(/C(C)=N/NC2=NCCN2)cc1	-59	-3	?	54*	-65	i
C#CCOCCOCCOCCNc1nc(N2CCN(C(=O)[C@H](CCCCN)n3cc([C@@H](N)[C@H](C)CC)nn3)CC2)nc(N2CCN(C(=O)[C@H](CCCCN)n3cc([C@@H](N)CC(N)=O)nn3)CC2)n1	-260	/	60*	54*	-2	i
COc1ccc2oc3cc(NCCN(C)C)ccc3c(=O)c2c1	-6	-11	-6	79*	-11	i
C/C(=N\Nc1nc2ccccc2[nH]1)c1ccc2c(c1)OCCO2	/	9	?	-2	/	/
c1c[nH]c(CN2CCN(Cc3ncc[nH]3)CC2)n1	-259	-3	28*	56*	/	i
COc1cccc(C(=O)Nc2ccc3c(c2)OC[C@@H](C)N(CC2CC2)C[C@H](C)[C@H](OC)CN(C)C3=O)c1	1	/	0	2	16[16.7 µM]	/
COc1ccc(C(=O)Oc2cc3c4c(c2)C(C)=CC(C)(C)N4C(=O)C3=O)cc1OC	/	8	/	/	-3	/
O=C(CN1CCOCC1)N1CCCCN2[C@H](CO)[C@H](c3ccc(C#Cc4ccccc4F)cc3)[C@H]2C1	-1	/	0	24	-4[16.7 µM]	/
CN(C)CCCN(C(=O)CCc1ccccc1)c1nc2ccc(F)cc2s1	/	-2	/	/	/	/
O=C(COC(=O)c1ccccc1Cc1ccccc1)NC1CCS(=O)(=O)C1 (configuration not stated)	0	-1	-9	-1	2	/
COc1ccc(N2CCc3c(C)nc4c(OC)cc(OC)cc4c32)cc1	0	3	3	87*	/	i
CCOc1ccc2oc(C(=O)NCC(c3ccco3)N(C)C)c(C)c2c1 (configuration not stated)	-1	-3	6	-1	5	/
CCCOc1cc(N)ccc1C(=O)OCCN(CC)CC	-16	/	2	62*	-12	i
CCN1CCN(Cc2ccc(C(=O)Nc3ccc(C)c(NCc4cnc(NC(=O)OC)cn4)c3)cc2C(F)(F)F)CC1	-31	/	20	96*!	-3	i
O=C(c1ccccc1)N(Cc1cccs1)C1CCS(=O)(=O)C1 (configuration not stated)	11	-1	-3	-9	0	/
CC(C)CC#Cc1cnc2c(c1)C(=O)N([C@H](C)CO)C[C@H](C)[C@H](CN(C)Cc1cncnc1)O2	-1	/	-3	-10	16[16.7 µM]	/
O=C1ON=C(c2ccc(Cl)cc2)/C1=C/c1ccc(O)cc1	15	1	-3	-100	/	/
Nc1cc(N)cc(C(=O)c2ccccc2)c1	36*	45	9	89*	-5	i
CCCN(CCC)CCCNC(=S)Nc1ccc2nc(N3CCCC3)cc(C)c2c1	-120	33	22	92*	4	i
